Several values for one entry are separate records, joined by “and”; a condition that tells them apart may be missing. Identical values can stand only once. Results filed as inconclusive are left out. Activity calls are given as the source filed them. Unless noted, calls follow the shape of the dose curve; as a rule, active = well fitted curve in the direction sought with a large enough effect in the repeat runs; inconclusive = weak or mixed curves; inactive = no such curve, though single readings can be large; an effect the other way counts as inactive or inconclusive.

This is an account of results in PubChem BioAssay (Tox21).

Assay [1] is described as follows: qHTS assay to identify small molecule agonists of the RXR signaling pathway - cell viability counter screen (AID 1159529). Also: nearly all actives have a fitted effect of over 50% in size. Also: potency is read from the fitted curve at half-maximal effect. In short, it runs like this: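 Counter screen: CellTiter-Glo luminescence. Cells: RXR-alpha-UAS-bla HEK 293T. Medium: 2% charcoal-stripped FBS. Treatment: 16 h, 37 C. Reagent incubation: 30 min, RT.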
Assay [2] can be described thus: qHTS assay to identify small molecule antagonists of the retinoid acid receptor (RAR) signaling pathway - cell viability counter screen (AID 1159551). Also: nearly all actives have a fitted effect of over 35% in size. A digest of the protocol: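 Luminescent ATP quantitation (CellTiter-Glo) gave cell viability in C3RL4 cells exposed to test chemicals for 6 h at 37 C alongside 1 uM final retinol.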
The nature of assay [3]: qHTS assay to identify small molecule antagonists of the estrogen related receptor (ERR) signaling pathway from Tox21 library - cell viability counter screen (AID 1224834). Also: nearly all actives have a fitted effect of over 30% in size. A digest of the protocol: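 Fluorescence from CellTiter-Fluor gives the viability read-out, taken 30 min after reagent addition. Before that, ERR cells seeded 6 h earlier were incubated with compounds for 17.5 h at 37 C.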

Assay [4] can be described thus: qHTS assay to identify small molecule agonists of the constitutive androstane receptor (CAR) signaling pathway - cell viability counter screen (AID 1224836). Also: series mostly up to about 92 µM; nearly all actives have a fitted effect of over 45% in size. In short, it runs like this: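 Double-stable HepG2 hepatoma cells (hCAR plus CYP2B6-2.2kb) are treated for 23 h at 37 C with test compounds in 15-point concentration series. PK11195 at 0.75 uM final is co-added. Cell viability is quantified by CellTiter-Fluor.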

Assay [5] is described as follows: qHTS assay to identify small molecule antagonists of the constitutive androstane receptor (CAR) signaling pathway - cell viability counter screen (AID 1224837). Also: series mostly up to about 92 µM; nearly all actives have a fitted effect of over 45% in size. In short, it runs like this:
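HepG2-CYP2B6-hCAR cells, 2500/well, 4 hr pre-incubation; compound titration, 15 conc.; CITCO 50 nM final; 23 hr, 37 C/5% CO2; CellTiter-Fluor, fluorescence intensity.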

A short description of assay [6]: qHTS assay to identify small molecule antagonists of the estrogen related receptor signaling pathway with the pleiotropic PPARgamma coactivator (PGC) from Tox21 10K library - cell viability counter screen (AID 1224840; active = well fitted cell-killing curve with a large enough effect in the repeat runs, not every such curve was filed as active; also: nearly all actives have a fitted effect of over 40% in size). A digest of the protocol:
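PGC/ERR cells, 2,000/well; 6 h pre-incubation 37 C/5% CO2; cpd in DMSO via pin tool; 17.5 h 37 C; CellTiter-Fluor, 30 min; fluorescence.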

The target of assay [7] is Luciferin 4-monooxygenase (Photinus pyralis) (UniProt P08659). The experiment in a line: qHTS assay to identify small molecule inhibitors of firefly luciferase (AID 1224835). Also: series mostly up to about 120 µM; nearly all actives have a fitted effect of over 25% in size. A digest of the protocol: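 Inhibition of purified Photinus luciferase is measured by luminescence. Substrate levels (D-luciferin, ATP) sit at their KM values. Each compound is tested in a concentration series.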
Sequence of Luciferin 4-monooxygenase (Photinus pyralis) (P08659 whole entry, looked up): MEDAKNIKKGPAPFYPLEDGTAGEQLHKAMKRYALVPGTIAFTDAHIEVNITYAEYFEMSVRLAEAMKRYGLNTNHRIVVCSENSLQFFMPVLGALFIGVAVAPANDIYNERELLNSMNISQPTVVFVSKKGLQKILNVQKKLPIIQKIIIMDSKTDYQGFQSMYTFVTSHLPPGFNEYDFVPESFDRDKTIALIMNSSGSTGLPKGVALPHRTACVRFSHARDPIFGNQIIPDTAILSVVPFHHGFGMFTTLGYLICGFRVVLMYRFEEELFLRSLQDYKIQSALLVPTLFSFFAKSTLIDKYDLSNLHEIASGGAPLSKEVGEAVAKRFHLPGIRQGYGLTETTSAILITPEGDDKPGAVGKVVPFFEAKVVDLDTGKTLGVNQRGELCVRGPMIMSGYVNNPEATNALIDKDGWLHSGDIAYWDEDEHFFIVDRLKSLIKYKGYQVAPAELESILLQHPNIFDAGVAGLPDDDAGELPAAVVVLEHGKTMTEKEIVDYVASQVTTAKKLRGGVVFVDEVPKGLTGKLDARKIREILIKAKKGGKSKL

Assay [8] has as its target Nuclear receptor subfamily 1 group I member 3 (Homo sapiens) (UniProt Q14994). As to the kind of experiment: qHTS assay to identify small molecule antagonists of the constitutive androstane receptor (CAR) signaling pathway (AID 1224838).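 Also: HepG2 cells stably expressing hCAR with CYP2B6 luciferase reporter stimulated by CITCO; nearly all actives have a fitted effect of over 40% in size.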 In short, it runs like this:
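HepG2-CYP2B6-hCAR cells; 4 h pre-incubation; cpd (15 conc) + CITCO 50 nM final; 24 h, 37 C/5% CO2; ONE-Glo, luminescence.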

Assay [9] is described as follows: qHTS assay to identify small molecule antagonists of the estrogen related receptor signaling pathway with the pleiotropic PPARgamma coactivator (PGC) from Tox21 10K library (AID 1224841; call rule not given here; also: series mostly up to about 92 µM; actives are mostly falling curves and most rising ones were filed inactive; nearly all actives have a fitted effect of over 50% in size). In short, it runs like this:
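PGC/ERR cell line, 2,000 cells/well; 6 h pre-incubation 37 C/5% CO2; compounds (DMSO) pinned in; 18 h, 37 C; One-Glo, 30 min RT; luminescence.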

Assay [10] is described as follows: qHTS assay to identify small molecule agonists of the estrogen related receptor signaling pathway with the pleiotropic PPARgamma coactivator (PGC) from Tox21 10K library (AID 1224842). Also: nearly all actives have a fitted effect of over 15% in size. A digest of the protocol: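 Luminescence from One-Glo (30 min, room temperature) measured after PGC/ERR cells had 18 h at 37 C with pinned compound (23 nL in DMSO). Cells had been seeded at 2,000 per well and pre-incubated 6 h.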

Assay [11] deals with Thyrotropin receptor (Homo sapiens) (UniProt P16473). The experiment in a line: qHTS assay to identify small molecule agonists of the thyroid stimulating hormone receptor (TSHR) signaling pathway (AID 1224843; calls by dose curve; also: nearly all actives have a fitted effect of over 45% in size). A digest of the protocol: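 HEK293 cells stably bearing the thyrotropin receptor were plated at 800 cells/well and challenged with compound (30 min, RT). Accumulated cAMP was quantified via cAMP-d2 competing for cryptate-tagged antibody.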
Sequence of Thyrotropin receptor (Homo sapiens) (P16473 whole entry, looked up): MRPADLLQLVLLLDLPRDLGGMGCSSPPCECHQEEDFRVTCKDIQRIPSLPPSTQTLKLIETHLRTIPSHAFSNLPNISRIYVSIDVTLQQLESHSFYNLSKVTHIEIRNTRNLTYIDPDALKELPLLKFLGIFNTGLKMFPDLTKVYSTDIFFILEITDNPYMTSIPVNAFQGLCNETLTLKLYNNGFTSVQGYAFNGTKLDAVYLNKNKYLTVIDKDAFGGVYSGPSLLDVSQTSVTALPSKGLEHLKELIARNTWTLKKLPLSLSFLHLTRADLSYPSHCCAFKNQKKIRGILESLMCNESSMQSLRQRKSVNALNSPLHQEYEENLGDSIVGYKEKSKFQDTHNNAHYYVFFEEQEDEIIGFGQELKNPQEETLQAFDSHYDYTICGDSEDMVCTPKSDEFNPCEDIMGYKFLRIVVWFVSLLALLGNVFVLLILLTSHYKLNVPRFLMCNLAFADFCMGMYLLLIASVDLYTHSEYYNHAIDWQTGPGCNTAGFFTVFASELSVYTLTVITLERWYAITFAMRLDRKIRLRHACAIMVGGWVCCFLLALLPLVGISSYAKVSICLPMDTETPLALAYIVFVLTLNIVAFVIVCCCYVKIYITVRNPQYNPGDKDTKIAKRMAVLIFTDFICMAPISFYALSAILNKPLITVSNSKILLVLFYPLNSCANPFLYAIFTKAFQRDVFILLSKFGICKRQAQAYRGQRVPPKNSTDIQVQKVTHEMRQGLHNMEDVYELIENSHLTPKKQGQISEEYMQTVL

Assay [12] deals with Nuclear receptor subfamily 1 group I member 3 (Homo sapiens) (UniProt Q14994). As to the kind of experiment: qHTS assay to identify small molecule agonists of the constitutive androstane receptor (CAR) signaling pathway (AID 1224839). Also: nearly all actives have a fitted effect of over 15% in size. Also: potency is read from the fitted curve at half-maximal effect. In short, it runs like this: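 Readout: firefly luciferase luminescence via ONE-Glo. System: HepG2 double-stable for hCAR and CYP2B6-2.2kb. Conditions: 15-point compound titration, PK11195 at 0.75 uM final, 24 h incubation.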
Sequence of Nuclear receptor subfamily 1 group I member 3 (Homo sapiens) (Q14994 whole entry, looked up): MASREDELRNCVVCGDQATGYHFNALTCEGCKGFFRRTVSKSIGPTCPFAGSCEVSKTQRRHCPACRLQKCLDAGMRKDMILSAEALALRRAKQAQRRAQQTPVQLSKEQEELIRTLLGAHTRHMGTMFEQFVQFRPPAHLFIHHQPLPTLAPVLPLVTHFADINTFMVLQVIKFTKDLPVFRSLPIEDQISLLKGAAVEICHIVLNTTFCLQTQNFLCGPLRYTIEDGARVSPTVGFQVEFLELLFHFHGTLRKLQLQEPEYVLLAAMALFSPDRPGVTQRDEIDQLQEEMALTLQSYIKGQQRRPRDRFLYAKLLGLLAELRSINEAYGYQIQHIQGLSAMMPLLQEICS

Assay [13] can be described thus: qHTS assay to identify small molecule antagonists of the estrogen related receptor (ERR) signaling pathway - cell viability counter screen (AID 1224818).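 Also: series mostly up to about 46 µM; viability measured after 17.5 h of compound exposure.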 In short, it runs like this:
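Multiplexed counter screen to separate cytotoxic compounds from true ERR modulators. ERR cells received DMSO-dissolved compounds after a 6 h pre-incubation, were exposed 17.5 h at 37 C, then assayed with CellTiter-Fluor fluorescence.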

Assay [14] is described as follows: qHTS assay to identify small molecule antagonists of the estrogen related receptor signaling pathway with the pleiotropic PPARgamma coactivator (PGC) cell viability counter screen (AID 1224822; also: series mostly up to about 46 µM). In short, it runs like this:
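Cells: PGC/ERR, 2,000/well, 1536-well format. Pre-incubation 6 h, 37 C/5% CO2. Compound exposure 17.5 h, 37 C. Detection: CellTiter-Fluor, 30 min, fluorescence.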

As to `[Cl-].[Cl-].[Sn+2]`, the Potency result in assay [1], in [2], in assay [3], in [4], in assay [5] and in [6] was “inactive” each time.

`CC(Cc1ccc(OCC(=O)O)cc1)NCC(O)c1csc(C(F)(F)F)n1` (stereo not drawn): the Potency entry in assay [1], in assay [2], in assay [7], in assay [4], in assay [5] and in assay [8] was “inactive” each time. In addition, the Potency entry in assay [6], in assay [9], in [10] and in assay [11] was “inactive” throughout.

Regarding `CCCCc1ccccc1`, the Potency result in assay [1], in assay [2], in assay [3], in assay [7], in assay [4] and in [8] was “inactive” each time. Further, the Potency result in [12] and in assay [6] was “inactive” throughout.

Turning to `COP(=S)(NC(C)C)Oc1ccc(C)cc1[N+](=O)[O-]` (stereo not drawn), the Potency result in assay [1], in assay [2], in assay [3], in assay [7], in assay [5] and in [8] was “inactive” throughout. In addition, the Potency entry in assay [6] is “inactive”. The Potency in [12] is 6.86 µM (active).

As to `O=C(O)[C@H](O)[C@@H](O)C(=O)O`, the Potency result in assay [1], in [2], in [7] and in assay [6] was “inactive” each time.

Regarding `CCCC[N+]1(C)CCCC1` (tested in a mixture with another compound), the Potency result in assay [1], in [2], in assay [3], in assay [7], in assay [4] and in assay [5] was “inactive” each time. In addition, in [6], the Potency entry is “inactive”.

In the case of `O.O.O.O.O.O.O.O=S(=O)([O-])[O-].[Co+2]`, the Potency result in [1], in [2], in [3], in assay [4], in [5] and in assay [6] was “inactive” each time.

On to `CSC1=N[C@@](C)(c2ccccc2)C(=O)N1Nc1ccccc1`, for which the Potency entry in [1], in assay [2], in assay [3], in assay [7], in assay [5] and in [8] was “inactive” each time. Further, the Potency result in assay [6] was “inactive”.

Regarding `CCC(C)Br` (stereo not drawn), the Potency entry in [1], in assay [2], in [3], in assay [7], in assay [4] and in assay [5] was “inactive” throughout. The Potency result in assay [8], in [6] and in assay [11] was “inactive” in each case.

As for `O.O.O.O.O.O.O=S(=O)([O-])[O-].[Ni+2]`, the Potency entry in assay [1], in assay [2], in [3], in [4], in assay [5] and in assay [6] was “inactive” each time.

For `CC(=O)[O-].CC(=O)[O-].[Co+2]`, the Potency result in assay [1], in assay [2], in assay [3], in assay [4], in [5] and in assay [6] was “inactive” in each case.

Consider `CC(=O)C(Cl)C(=O)N(C)C` (stereo not drawn), for which the Potency entry in assay [1], in assay [2], in [3], in assay [7], in assay [4] and in [5] was “inactive” in each case. In addition, the Potency result in [12] and in [6] was “inactive” each time.

As to `CC(=O)[O-].CC(=O)[O-].CC(=O)[O-].[Cr+3]`, the Potency result in [1], in assay [2], in assay [3], in [4], in assay [5] and in [6] was “inactive” throughout.

As for `Clc1ccc(C(c2ccc(Cl)cc2)C(Cl)Cl)cc1`, the Potency in assay [1] was 39.5 µM (active) and 38.9 µM (active); in assay [12] it was 49.3 µM (active) and 21.7 µM (active). For the same compound, the Potency entry in assay [2], in assay [7], in assay [4], in assay [5], in assay [8] and in assay [6] was “inactive” in each case. Moreover, the Potency result in assay [9], in assay [10] and in assay [11] was “inactive” each time.

Turning to `Cc1cnc2c(C(=O)O)c(Cl)ccc2c1`, the Potency entry in assay [1], in assay [2], in [3], in assay [7], in assay [4] and in assay [5] was “inactive” in each case. The Potency entry in assay [6], in [9] and in assay [10] was “inactive” throughout.

For `CNN`, the Potency entry in assay [1], in assay [2], in assay [3], in assay [7], in [4] and in assay [6] was “inactive” each time.

For the compound `Cc1nn(-c2cc(NS(C)(=O)=O)c(Cl)cc2Cl)c(=O)n1C(F)F`, the Potency result in [1], in assay [2], in assay [7], in [5], in [6] and in assay [9] was “inactive” in each case. The Potency result in [10] and in assay [11] was “inactive” each time.

Consider `Oc1ccc(Cl)c(Cl)c1`, for which the Potency entry in assay [1], in assay [2], in assay [3], in assay [7], in assay [4] and in [8] was “inactive” throughout. Also, the Potency entry in assay [6], in [9] and in [10] was “inactive” throughout.

`CC(=O)O.CC(=O)O.CC(=O)O.CC(=O)O.CC(=O)O.CC(=O)O.CC(=O)O.O.O.[Cr].[Cr].[Cr]`: in [2], the Potency entry is “inactive”.

Turning to `COP(=S)(OC)Oc1ccc([N+](=O)[O-])c(C)c1`, the Potency result in [2] is “inactive”.

As for `Nc1c(Cl)c(Cl)c(Cl)c(Cl)c1Cl`, the Potency result in [13] and in assay [14] was “inactive” each time.
